Screening data as filed in PubChem.
Rows were chosen to be rich in hits. Some 3.5% of all compounds tested hit in one or more screens of this group.
FBW7 activator – activators of human E3 ligase FBW7; Q969H0; AlphaScreen FBW7–phospho-cyclin E peptide binding, activator screen; normalized activity (activation), % at 26.1 µM; actives 0.13% (n = 650,000); AID 1259310; in the data active means normalized activity above about 1.9%;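 further: purified mutant Fbw7 with reduced substrate affinity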
Target sequence (Q969H0 whole entry, looked up): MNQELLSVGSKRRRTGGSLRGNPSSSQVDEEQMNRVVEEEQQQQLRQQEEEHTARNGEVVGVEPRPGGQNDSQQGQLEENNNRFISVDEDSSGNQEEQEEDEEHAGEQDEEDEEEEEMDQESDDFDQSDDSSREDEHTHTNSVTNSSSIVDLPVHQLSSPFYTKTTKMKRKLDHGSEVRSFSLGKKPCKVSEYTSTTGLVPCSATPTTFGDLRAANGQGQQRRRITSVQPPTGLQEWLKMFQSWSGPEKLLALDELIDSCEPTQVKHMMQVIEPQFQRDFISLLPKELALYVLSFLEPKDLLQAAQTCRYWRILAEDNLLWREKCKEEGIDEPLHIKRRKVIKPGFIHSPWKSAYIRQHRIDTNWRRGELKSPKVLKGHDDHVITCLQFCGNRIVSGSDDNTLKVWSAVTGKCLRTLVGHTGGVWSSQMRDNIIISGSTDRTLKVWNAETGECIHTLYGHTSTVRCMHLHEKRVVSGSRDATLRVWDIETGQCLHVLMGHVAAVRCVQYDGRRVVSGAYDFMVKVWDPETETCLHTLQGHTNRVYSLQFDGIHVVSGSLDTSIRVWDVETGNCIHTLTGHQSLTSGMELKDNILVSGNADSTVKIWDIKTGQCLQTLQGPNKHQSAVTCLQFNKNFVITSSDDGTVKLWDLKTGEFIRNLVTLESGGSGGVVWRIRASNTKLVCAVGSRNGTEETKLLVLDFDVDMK
MITF primary – human MITF inhibition, primary screen | actives 0.91% (n = 650,000) | inhibition, % at 2.6 µM | AID 1259374 | AlphaScreen MITF homodimerization, bead proximity signal; in the data active means inhibition above about 50%;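 further: 0% = vehicle wells with protein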
GPR151 ag – human GPR151 activation; Q8TDV0; PathHunter beta-arrestin GPR151 cells, luminescence; activation, % at 11.2 µM; actives 1% (n = 650,000); AID 1508602; in the data active means activation above about 4.9%;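 further: 0% = median of compound wells and 100% = cells with positive control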
TEAD-YAP block – TEAD-YAP interaction inhibition. HEK-TIYL cells, TEAD-Gal4/YAP UAS-luciferase luminescence. inhibition, % at 9.12 µM. actives 1.4% (n = 640,000); in the data active means inhibition above about 32%;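 further: 0% = median of test compound wells and 100% = reference inhibitor wells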
MITF inh conf – confirmation of human MITF inhibitors; shares compounds with MITF primary; AlphaScreen MITF homodimerization, biotin/His-MITF beads; inhibition, % at 2.6 µM; actives 16% (n = 4,700);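 active means inhibition above a cutoff derived from the DMSO control wells, cut at about 28% in these data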;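 further: 0% = MITF dimer wells with DMSO only; inhibitors lower the bead chemiluminescence by keeping MITF from dimerizing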
AS interf DR – counter-screen: compounds optically interfering with AlphaScreen; shares compounds with MITF primary; AlphaScreen optical interference counterscreen, cell-free; IC50, µM; actives 6% (n = 480); call rule not given here
AlphaScreen intf2 – optically interferes with AlphaScreen signal | shares compounds with MITF primary | LysRS AlphaScreen counterscreen, signal interference, triplicate | inhibition, % at 2.6 µM | actives 7.6% (n = 4,700);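 active means inhibition above a cutoff derived from the DMSO control wells, cut at about 30% in these data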
* hit, by the source's call; x = not tested or not shown.

SMILES	FBW7 activator	MITF primary	GPR151 ag	TEAD-YAP block	MITF inh conf	AlphaScreen intf2	others
c1ccc(Oc2cccc(OCCCCN3CCNCC3)c2)cc1	-0.3	77.3*	-0.9	-16.3	3.4	13.5
O=[N+]([O-])c1ccccc1CN1CCN(S(=O)(=O)Cc2ccccc2)CC1	0.7	70.0*	1.3	12.3	12.2	18.3
O=C(COC(=O)C1CCCCC1)Nc1cccc(I)c1	0.0	-8.1	0.0	-4.2	x	x
Cc1ccc(C(C)C)cc1OCCN1CCOCC1	0.1	51.0*	0.1	13.6	-10.7	-7.2
COc1cc(OC)c(OC)cc1CN1CCN(Cc2ccc(C)cc2C)CC1	-0.6	70.0*	-0.1	0.9	8.0	6.4
O=P(O)(O)C(O)(CCNC(=S)Nc1ccccc1)P(=O)(O)O	-0.5	85.5*	-1.0	4.1	66.9*	6.2	AS interf DR=>6.83
C/C(=N/NC(=O)c1n[nH]c2c1CCC2)c1cccc(O)c1	0.0	-1.0	1.3	39.8*	x	x
CC1=NN(c2ccccc2)C(=O)C1C(=O)c1ccccc1 (stereo not given)	-0.1	5.9	-1.3	25.1	x	x
CCN1CCN(CC(=O)c2ccco2)CC1	-0.3	69.5*	-1.4	-1.8	15.1	16.2
CC1=C(C(N)=O)C(c2ccc([N+](=O)[O-])cc2)n2nc(SCc3ccccc3)nc2N1 (stereo not given)	-0.1	-6.3	-0.7	-1.4	x	x
CC1CN(C2CCN(S(=O)(=O)c3ccc4ccccc4c3)CC2)CC(C)O1 (stereo not given)	-0.1	51.8*	0.0	-0.4	3.2	6.5
N#Cc1c(N2CCCCC2)nc(-c2ccco2)c2c1CCCC2	0.3	16.1	0.0	14.0	x	x
Cc1cc(C)n2nc(SCC(=O)Nc3ccccc3C(C)(C)C)nc2n1	0.4	13.0	-0.6	-10.1	x	x
N#CC(C#N)=C(N)/C(C#N)=C(/C=C/c1ccccc1Cl)c1ccccc1	0.1	10.5	2.8	1.1	x	x
CS(=O)(=O)N1CCN(Cc2nc3ccccc3[nH]2)CC1	-0.5	71.7*	-1.0	-0.1	8.0	12.2
CC1CC(C)CN(C(=O)C(C)N(C)CC(=O)Nc2ccc(Cl)cc2)C1 (stereo not given)	-0.2	50.9*	0.2	6.7	7.5	10.0
CCCS(=O)(=O)N1CCN(Cc2ccccc2F)CC1	0.5	56.9*	0.1	6.1	0.2	-3.5
O=C(NCc1cccnc1)C(=O)NCc1cccnc1	0.0	72.3*	3.3	6.3	5.2	13.4
CC12CCCCC1C2C(=O)N/N=C\c1ccc(Br)cc1 (stereo not given)	0.1	-0.5	-0.5	-7.7	x	x
Cc1ccsc1/C=C(/C#N)C(=O)NCc1ccccc1	0.1	8.3	-0.8	-10.8	x	x
O=C(OC1CCCC1=O)c1ccc(Cl)c(S(=O)(=O)N2CCOCC2)c1 (stereo not given)	0.1	66.1*	-1.0	3.5	50.9*	7.8	AS interf DR=>6.69
O=C(Nc1ccc2c(c1)OCCO2)c1ccc(Br)cc1	0.0	4.7	-7.9	-26.9	x	x
CN(C)C(CNCC(=O)NC(=O)Nc1ccc2c(c1)OCCO2)c1ccccc1 (stereo not given)	-0.2	79.4*	0.0	54.6*	3.3	1.7
CCOC(=O)c1ccc(Oc2nc(N(C)C)nc(N(C)C)n2)cc1	-0.3	54.4*	1.4	-10.3	2.7	6.7
Nc1nc(Nc2ccccc2)nc2nc[nH]c12	0.4	60.4*	0.1	-2.3	2.3	12.4
SMILES	FBW7 activator	MITF primary	GPR151 ag	TEAD-YAP block	MITF inh conf	AlphaScreen intf2	others
O=C(/C=C\Nc1cccc(F)c1)c1cccs1	0.0	7.5	-2.1	-4.4	x	x
COc1ccc(/C=C2/SC(=S)N(NS(=O)(=O)c3ccccc3)C2=O)cc1	0.0	-6.6	1.5	-2.2	x	x
O=C(c1ccc2c(c1)N(Cc1ccccc1)C(=O)CS2)N1CCOCC1	0.0	-0.2	0.1	11.4	x	x
C=CC1=C(C)C2=Cc3c(C=C)c(C)c4[n]3[Sn+2][n]3c(c(C)c(CCC(=O)O)c3=CC3=NC(=C4)C(C)=C3CCC(=O)O)=CC1=N2	-0.1	54.6*	0.4	x	62.5*	-17.3	AS interf DR=>6.48
Cc1cc(C)cc(NS(=O)(=O)c2ccc3c(c2)OCCCO3)c1	0.2	-0.2	1.6	4.4	x	x
N=c1sc2c(n1CC(=O)c1ccc(I)cc1)CCCC2	-0.1	0.0	1.1	-42.3	x	x
O=C1CCCN1CCn1cnc2c(NCCc3ccc(O)cc3)nc(Nc3ccc4ncccc4c3)nc21	0.2	9.7	0.2	19.1	x	x
O=C(CNCc1ccccc1Cl)Nc1ccccc1N1CCCCC1	0.2	62.2*	-1.0	-7.8	4.1	8.7
CC(=O)NC(=S)Nc1ccc(S(=O)(=O)N(C)Cc2ccccc2)cc1	-0.2	11.3	-0.8	12.2	x	x
COc1ccccc1OCCOc1ccc(C=O)cc1	-0.1	5.6	-1.4	-2.0	x	x
Cc1cc(C)n(CCNC2CCN(c3ccc(C(=O)NC(C)c4ccccc4)cc3)CC2)n1 (stereo not given)	-0.4	90.8*	-1.5	10.7	0.3	-2.2
CCOc1ccccc1/C=N\NC(=O)CCn1cnc2ccccc21	-0.1	5.0	1.4	2.0	x	x
CCCNS(=O)(=O)c1ccc(CN2C(=O)c3cccnc3C2=O)cc1	-0.2	3.6	-0.3	-5.2	x	x
c1ccc(-c2ccc(OCCCn3cncn3)cc2)cc1	-0.1	60.9*	-0.3	-27.2	7.0	12.4
CCN1CCN(C(c2ccc(C)cc2)c2nnnn2C(C)(C)CC)CC1 (stereo not given)	0.3	52.0*	-0.3	-2.9	6.8	21.1
O=C(/C=C/c1cccc([N+](=O)[O-])c1)NC(=S)Nc1ccccc1C(=O)O	-0.3	86.0*	3.4	1.4	-11.0	1.1
Cc1ccc(-c2nnc(N3CCCCC3)c3ccccc23)cc1S(=O)(=O)NCc1nc2ccccc2[nH]1	0.0	3.1	-0.5	0.3	x	x
O=C(CCC1CCCCC1)NCCOc1ccc2nnc(-c3ccc(F)cc3)n2n1	-0.2	-1.6	1.7	-3.7	x	x
CCOC(=O)NC(=S)N/N=C/c1ccccn1	-1.6	64.1*	1.0	3.1	-8.2	31.8*
O=C(c1cccc(Cl)c1)N1CCN(C2CCCC2)CC1	0.0	52.7*	0.9	0.1	-3.4	-1.6
c1ccc(Oc2cccc(OCCn3cncn3)c2)cc1	0.0	67.2*	4.5	-9.6	-2.3	5.7
COc1cc2c(cc1OC)CN(Cc1cc(Cl)ccc1O)CC2	-0.1	-10.1	0.9	6.1	x	x
O=C(CSc1nc2[nH]ncc2c(=O)n1-c1ccccc1)Nc1ccc(C(F)(F)F)cc1	0.4	-13.6	0.1	25.1	x	x
CCOc1cccc(OCCN2CCNCC2)c1	-0.2	75.1*	-0.7	-2.0	9.2	-12.9
CCN1CCN(C/C=C/c2ccccc2OC)CC1	-0.1	51.1*	-0.2	0.9	1.6	-2.8
COCCCNC(=O)/C(C#N)=C/c1ccc(-c2ccc(Cl)c(C(=O)O)c2)o1	-0.1	58.3*	0.5	0.9	46.0*	18.5	AS interf DR=>6.48
COc1ccc(S(=O)(=O)N2CCN(c3ccc(-c4cccs4)nn3)CC2)cc1	-0.1	-25.2	-0.8	5.8	x	x
